BL2 CD40 inh = CD40 pathway inhibition in BL2 cells | BL2 NF-kB luciferase reporter, CD40L-induced, 4 h | inhibition, % at 10 µM | 83,000 compounds, 0.94% hits | AID 1053188;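 active = mean inhibition of at least 50% with a set share of replicates also reaching that level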;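 note: 0% = neutral control wells and 100% = IKK inhibitor VII at 50 µM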
The depositor's hits bear a star; ! = not active in a repeat; [ ] = another dose, or the depositor's remark. Many of the other results were omitted from the sample, so hits are more common in it than they were.

SMILES	BL2 CD40 inh
O=C(N1CCN(c2ccccc2)CC1)C12CC3CC(CC(C3)C1)C2	8
COc1ccc(NS(=O)(=O)c2cccc(C(=O)N/N=C(\C)c3cccnc3)c2)cc1	3
COc1ccccc1Nc1nc(NCc2ccco2)c2ccccc2n1	-21
CC(=O)Nc1cccc(C(=O)OC(C)C(=O)N2CCc3ccccc32)c1 (centres undefined)	11
CCc1ccccc1NC(=S)N(Cc1ccc(C(=O)O)cc1)Cc1ccc(OC)c(OC)c1	7
Cc1nc(-c2ccc(F)cc2)c(CC(=O)N(C)CC(=O)Nc2ccccc2Br)s1	40
C[C@@H]1CN([C@H](C)CO)C(=O)c2cc(NS(=O)(=O)c3cccs3)ccc2O[C@@H](C)CCCCO[C@@H]1CN(C)Cc1ccc(Cl)c(Cl)c1	42[25 µM]
S=C(N/N=C1\CCc2ccccc21)NC1CCCCC1	62*
COC(=O)c1ccccc1C(=O)N1CCC(CCC(=O)NC2CC2)CC1	7
CCOCCn1cnc2sc(C(=O)NCC(=O)OCC)c(C)c2c1=O	-11
C[C@H](CO)N1C[C@H](C)[C@H](CN(C)C(=O)Nc2ccccc2C(F)(F)F)OCc2ccccc2-c2c(n(C)c3ccccc23)C1=O	38[25 µM]
COc1ccccc1C(=O)NCCC(=O)Nc1nc2ccccc2[nH]1	52*
CC(=O)c1cc(-c2ccccc2)n(CCC(=O)NC2CCCCCCC2)c1C	2
Cc1ccc(-c2cc(C(=O)N3CCOCC3)c3ccccc3n2)o1	-11
O=C1c2ccccc2S(=O)(=O)N1Cc1nc2ccccc2s1	70*
CCOC(=O)N1CCN(S(=O)(=O)c2ccc3c(c2)CCN3C(=O)C2CCC2)CC1	3
C[C@@H]1CN([C@H](C)CO)C(=O)c2c(c3ccccc3n2C)-c2ccccc2CO[C@H]1CN(C)C(=O)Nc1cccc(C(F)(F)F)c1	38[25 µM]
CCOCCCNC(=O)/C(C#N)=C/c1ccc(Cl)c([N+](=O)[O-])c1	73*
O=C(Nc1ccc(S(=O)(=O)N2CCCC2)cc1)c1cnccn1	-3
C[C@H]1CN(C)C(=O)c2cccc(N)c2O[C@H]1CN(C)C	7
O=C(COC(=O)c1cc(Br)ccc1O)Nc1ccc2c(c1)OCCO2	-26
O=C(CSc1nnc(Nc2ccccc2)s1)NC1CCS(=O)(=O)C1 (centres undefined)	1
COc1ccc(NC(=O)CC2SC(=NCC3CCCO3)NC2=O)c([N+](=O)[O-])c1 (centres undefined)	-5
N#C[C@H]1[C@H](c2ccc(C#Cc3ccc(F)cc3)cc2)[C@@H](CO)N1C(=O)C1CCC1	54*[25 µM]
CC(C)C(=O)NC(c1ccco1)c1ccc2cccnc2c1O (centres undefined)	-36
SMILES	BL2 CD40 inh
CN(C)c1ccc(C=C2C=C(c3ccccc3)OC2=O)cc1	-1
N#C[C@@H]1N[C@H](CO)[C@@H]1c1ccc(C#Cc2ccccc2F)cc1	-43[25 µM]
N#C[C@H]1[C@H](c2ccccc2-c2ccccc2F)[C@H](CO)N1C(=O)C1CC1	-2[25 µM]
C[C@@H]1CN([C@H](C)CO)C(=O)c2c(c3ccccc3n2C)-c2ccccc2CO[C@@H]1CN(C)S(=O)(=O)c1ccccc1	8
O=C(COC(=O)Cc1ccc(F)cc1)NC1CCCCCC1	14
CN(C(=O)COc1coc(CN2CCN(c3ccccc3)CC2)cc1=O)c1ccccc1	0
N#C[C@H]1[C@@H](c2ccc(C#Cc3ccccc3F)cc2)[C@@H](CO)N1C(=O)C1CCCCC1	29
OC(COC(c1ccc(F)cc1)c1ccc(F)cc1)CN1CCCC1 (centres undefined)	6
CC1CN(C(=O)c2cccc(C(=O)N3CC(C)OC(C)C3)c2)CC(C)O1 (centres undefined)	15
O=C(c1cccc(S(=O)(=O)N2CCCCC2)c1)N1CCN(Cc2ccccc2)CC1	8
CCSC1=NC(C)(C)C=C(C)N1	7
O=C(OCC(=O)N1CCN(c2ccccc2)CC1)c1ccccc1OC(F)F	-11
CO[C@H]1CN(C)C(=O)c2cc(NS(=O)(=O)c3cn(C)cn3)ccc2OC[C@H](C)NC[C@H]1C	1[25 µM]
CCN(CC)c1ccc(C(NC(=O)C(C)C)c2ccc3cccnc3c2O)cc1 (centres undefined)	75*
O=C(Nc1ccccc1OC(F)F)c1ccc(-n2cncn2)c([N+](=O)[O-])c1	18
CCC(C)NC(=O)C(CCSC)NC(=O)c1ccccc1 (centres undefined)	7
NC1=NN=C(c2ccc3c(c2)OCCO3)CS1	52*
FC(F)(F)c1nnc2ccc(NCc3cccnc3)nn12	5
Cc1ccc2nc(-c3cc(-c4ccccc4)no3)cn2c1	63*
O=C(O/N=C(\c1ccccc1)c1ccccn1)c1cccc2ccccc12	3
Cc1nc(-c2ccc(F)cc2)c(CC(=O)N(C)CC(=O)Nc2ccc(Br)cc2C)s1	92*
O=C1CNC(=O)c2c(nc3n2CCC3)N1	-4
COc1cc(N(C)C)ccc1C=c1c2ccccc2n2c1cc(-c1ccccc1)[n+]2C	101*
O=C(c1ccc(Cl)c(Cl)c1)N1CCC(O)(CN2CCOCC2)CC1	6
CC12CN3CC(C)(CN(C1)C3c1ccc3ccccc3c1O)C2=O (centres undefined)	7
CN1c2ccc(-c3ccccc3)cc2[C@@H]2[C@@H](CCN2C(=O)c2cccc(F)c2)[C@@H]1CO	11
NC(=O)COC(=O)C12CC3CC(CC(O)(C3)C1)C2	12
O=C(C1CCCC1)N1C[C@@H]2N[C@H](C1)C2c1ccc(/C=C/c2ccccc2)cc1 (some centres undefined)	49*!
COc1ccc2c3c(n(C)c2c1)[C@H](CO)N(C(=O)Nc1ccc(F)cc1)CC31CCN(C(=O)Nc2c(C)noc2C)CC1	19[25 µM]

Screening results: PubChem, Broad Institute
